Screens from PubChem BioAssay.
Pf Dd2 growth: blocks in vitro growth of P. falciparum Dd2; P. falciparum Dd2 growth, SYBR Green, 72 h; Potency, µM (top dose mostly 28.9 µM), without a hit: top-dose activity, negative = inhibition, usual class: inhibitors; 120,000 compounds, 4.3% hits; active means well fitted inhibition curve with a large enough effect;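 further: plate controls were DMSO vehicle for no effect and reference drug for full effect; nearly all actives have a fitted effect of over 65% in size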
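Infected erythrocytes (Dd2, 0.3% parasitemia, 2.5% hematocrit final) are added to compound in RPMI-1640/Albumax II medium, grown 72 h at 37C in low oxygen, then lysed with saponin/Triton-X containing SYBR Green and read by fluorescence.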
Starred values were filed as active, the others as inactive; [ ] = remark or other dose. This is one part of a sample in which hits are shown more often than they occur. Potency means the concentration at half of the fitted maximal effect.

Cc1cc(C)c(NC(=O)CSC2=Nc3ccccc3C3=NC(CC(=O)NCc4cccs4)C(=O)N23)c(C)c1 (centres undefined) was read as Pf Dd2 growth 13µM*.
`CN(C)c1cc(N2CCCC(NC(=O)c3ccoc3)C2)ncn1` (centres undefined) gave Pf Dd2 growth inactive[5.79 µM].
Screening CCOc1ccc(N2CC(c3nc4ccccc4n3CC(C)C)CC2=O)cc1 (centres undefined) returned Pf Dd2 growth -4%.
For CC(C)c1cccc(NC(=O)C2CCN(C(=O)c3ncn4c3COC(c3ccc(F)cc3)C4)CC2)c1 (centres undefined) the results were Pf Dd2 growth -5%.
`O=C(Cc1ccccc1)NCC1CN(C(=O)Cc2cccc(C(F)(F)F)c2)CC12CN(c1ccccc1)C2` (centres undefined) gave Pf Dd2 growth inactive.
For O=C1NC(C(=O)NCCCn2cccn2)Cn2cccc21 (centres undefined) the results were Pf Dd2 growth 16%.
Screening CCCNC(=O)N1CC[C@@H](CC(=O)O)[C@@H](CC2=NCCc3ccc(C(C)(C)C)cc32)C1 returned Pf Dd2 growth -11%[44.1 µM].
Screening CC(=O)N1CCC(C2CCN(Cc3cc(F)c(F)cc3F)C2)CC1 (centres undefined) returned Pf Dd2 growth inactive.
Screening COCC1CN(C(C)=O)CC12CCN(Cc1ccc(Cl)cc1)CC2 (centres undefined) returned Pf Dd2 growth 10%.
COCC(=O)N1CCCN(C(=O)C2CC2)c2ccccc21 was read as Pf Dd2 growth 10%.
Screening Cc1ccccc1[C@H]1C[C@@H](O)[C@@H](O)[C@@H]1NC(=O)c1cccnc1 returned Pf Dd2 growth inactive.
For CC(=O)Nc1cccc(-c2cc3c(ccn3C)c(C(=O)NCCc3cnc[nH]3)n2)c1 the results were Pf Dd2 growth 5µM*.
`O=C(c1ccco1)N1CCCC(Cc2nc(C3CCOCC3)no2)C1` (centres undefined) gave Pf Dd2 growth 1%.
`CCC(C)NC(=O)C(NC(=O)c1cccc(C)c1)C1CCN(C(=O)c2ccccc2F)CC1` (centres undefined) gave Pf Dd2 growth inactive.
Screening COc1ccc(C2CC(=O)c3c([nH]c(C(=O)OCc4ccccc4)c3C)C2)cc1 (centres undefined) returned Pf Dd2 growth -12%.
For COc1ccc(NC(=O)c2ccc3c(c2)c(C)c(C)n3Cc2ccc(F)cc2)cc1 the results were Pf Dd2 growth -17%.
Cn1cnc(S(=O)(=O)N2CCC(c3noc(-c4ccncc4)n3)C2)c1 (centres undefined) was read as Pf Dd2 growth inactive[5.79 µM].
For CCc1ccc(-n2c(N3CCN(c4ccc(F)cc4)CC3)nc3ccccc3c2=O)cc1 the results were Pf Dd2 growth 5.6µM*.
Cc1ccc(Cn2nc3n(c2=O)-c2cc(Cl)ccc2OC3)cc1 was read as Pf Dd2 growth 15%.
Screening O=C1CN(C(=O)Nc2ccccc2Cl)C(c2ccccc2)c2c(sc3c2CCCC3)N1 (centres undefined) returned Pf Dd2 growth 10µM*.
COC(=O)c1cn([C@H]2CO[C@H]3[C@@H]2OC[C@@H]3NC(=O)NC2CCCCC2)nn1 was read as Pf Dd2 growth 6%[44.1 µM].
For COc1ccc(CNC(=O)[C@@H]2CCC[C@@H](NC(=O)C3CCOCC3)CN(C)C(=O)C2)cc1 the results were Pf Dd2 growth 0%.
COCc1nc2nc(-c3ccccc3)c(-c3ccccc3O)cc2n1C was read as Pf Dd2 growth 4.5µM*.
For Cc1cn2nc(C(=O)NCc3ccccc3C(F)(F)F)cc2c(N2CCCC2)n1 the results were Pf Dd2 growth -18%.
`N#Cc1ccc(C(=O)N2C[C@@H](Oc3ccccc3)C[C@H]2C(=O)NC2CC2)cc1` gave Pf Dd2 growth 18%.
For CCc1nnc(CN(C)C(=O)c2cnc(-c3ccc(C)cc3)[nH]c2=O)o1 the results were Pf Dd2 growth 6%.
`Cc1ccc(CNC(=O)c2ccc3c(c2)N(C(=O)c2ccc(F)cc2)CC3)o1` gave Pf Dd2 growth -12%.
Screening CC(=O)Nc1ccc(Nc2nc3c(S(=O)(=O)c4cc(C)ccc4C)nnn3c3ccsc23)cc1 returned Pf Dd2 growth -24%.
`CC(C)N1C[C@H](O)C[C@H]1c1nnc2n1CCN(C(=O)C1CCOCC1)CC2` gave Pf Dd2 growth -5%.
COc1ccc(NC(=O)c2cc(C3CC3)nc3c2c(C)nn3-c2ccccc2)cc1OC was read as Pf Dd2 growth 13%.
For CN1CC(=O)N(C2CCNCC2)Cc2c1ncnc2N1CCC(N2CCOCC2)CC1 the results were Pf Dd2 growth 9%.
COc1ccccc1NC(=O)c1c(NC(=O)c2cccs2)sc2c1CCC(C(C)(C)C)C2 (centres undefined) was read as Pf Dd2 growth 8%.
Cc1ccc(-c2nc3c(c(SCc4ccc(Br)cc4)n2)Cc2c(CO)cnc(C)c2O3)cc1 was read as Pf Dd2 growth -1%.
`O=C(NCc1ccco1)Nc1cccc(-c2ccc(N3CCCC3)nn2)c1` gave Pf Dd2 growth 11µM*.
Screening COC(=O)c1ccc(OCC2c3cc(OC)c(OC)cc3CCN2C(=O)c2ccc(OC)cc2)cc1 (centres undefined) returned Pf Dd2 growth 7.1µM*.
CC(C)CNc1ccc2c(n1)C(C)(C(=O)Nc1ccn(C)n1)CN(Cc1ccccc1)C2 (centres undefined) was read as Pf Dd2 growth -14%[44.1 µM].
For COc1cccc(C(=O)Nc2ccccc2-c2nc3ccccc3s2)c1 the results were Pf Dd2 growth inactive.
